High-throughput results deposited in PubChem by several laboratories.
Hits are enriched below; roughly 1.6% of the tested compounds scored in any of these assays.
ATG4B inh – ATG4B protease inhibitors, primary screen, biochemical, fluorescence, uHTS. Cysteine protease ATG4B (Homo sapiens), Q9Y4P1. ATG4B cleavage of LC3-PLA2, NBD-HPC fluorescence, 1 h. inhibition, % at 8.33 µM. 340,000 tested, 0.51% active. AID 504462, 2011; in the data active = inhibition above about 40%
Target sequence (Q9Y4P1 whole entry, looked up): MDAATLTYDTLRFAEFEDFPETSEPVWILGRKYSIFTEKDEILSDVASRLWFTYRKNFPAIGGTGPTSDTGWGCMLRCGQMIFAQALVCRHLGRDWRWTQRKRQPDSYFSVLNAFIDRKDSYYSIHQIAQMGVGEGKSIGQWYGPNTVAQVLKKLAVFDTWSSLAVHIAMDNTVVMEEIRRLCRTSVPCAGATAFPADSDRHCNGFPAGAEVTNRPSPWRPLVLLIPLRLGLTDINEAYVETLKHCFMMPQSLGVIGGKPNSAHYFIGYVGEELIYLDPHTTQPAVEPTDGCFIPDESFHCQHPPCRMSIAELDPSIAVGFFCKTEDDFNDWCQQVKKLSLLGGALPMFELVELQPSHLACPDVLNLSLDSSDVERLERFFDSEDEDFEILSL
Efflux pump mplx – inhibitors of Candida efflux pumps in yeast, primary screen, S. cerevisiae, Nile Red, multiplex; S. cerevisiae Candida pump triplex; inhibition, % at 10 µM; 330,000 tested, 0.44% active; AID 485275, 2010;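 active = plate passing quality check with inhibition over a set limit, or well fluorescence over plate mean plus 4 SD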;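 also: Nile Red retained in pooled yeast measured as flow cytometry median fluorescence; 0% = buffer negative control and 100% = Enniatin B positive control; higher means more Nile Red kept so more efflux inhibition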
GRK2 aptamer HTS – compounds blocking aptamer binding on GRK2 – biochemical, human GRK2, bead flow cytometry, HTS, primary screen; FAM-aptamer displacement from GRK2; inhibition of aptamer binding, % at 10 µM; 330,000 tested, 0.59% active; AID 488847, 2010;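 active = inhibition of aptamer binding above 40%, roughly 3 SD of noise, on plates passing a quality check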;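 also: median bead fluorescence of bound FAM aptamer so fluorescent compounds give negative values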
CR mimetic SO – reduction of superoxide in aged yeast, primary screen, HTS; S. cerevisiae aged cells, superoxide DHE fluorescence; active compounds read low; superoxide response (% of plate mean), % at 10 µM; 330,000 tested, 0.18% active; AID 2690, 2010;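 active = superoxide response under a set limit, about three screen SD below normal, cut at about 65% in these data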;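 also: yeast aged for seven days with compound at 30 °C before DHE staining; 100% = average MFI of all compound-treated wells on the plate with controls excluded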
GRK2 CP1 – GRK2 aptamer-displacing inhibitors, retest, confirmation, biochemical, cherry pick 1, bead flow cytometry; shares compounds with GRK2 aptamer HTS; bead-bound GRK2, FAM-aptamer displacement; aptamer displacement, % at 10 µM; 2,000 tested, 4% active; AID 504451, 2011;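 active = aptamer displacement above 40%, near three times the noise of non-fluorescent compounds, on plates passing quality checks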;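 also: negative values mostly reflect intrinsic compound fluorescence rather than true enhancement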
FAM quench CP1 – quenches fluorescent RNA aptamer, GRK2 hit artifact; shares compounds with GRK2 aptamer HTS; Carboxyfluorescein RNA aptamer on beads, flow cytometry quenching; active compounds read low; fluorescence response (% of DMSO), % at 10 µM; 2,000 tested, under 10 active; AID 504580;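 active = compounds that quench the bead-bound fluorescent RNA probe, cutting fluorescence to under half of the solvent control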;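 also: counterscreen run without GRK2 so only probe quenching by compound is measured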
ATG4B conf – ATG4B protease inhibitors, retest, confirmation, biochemical, fluorescence, single concentration | shares compounds with ATG4B inh | ATG4B protease fluorescent substrate cleavage assay | inhibition, % at 8.33 µM | 320 tested, 92% active; in the data active = inhibition above about 39%
PLA2 ctr – PLA2 enzyme inhibition, counter-screen for ATG4B inhibitor project, biochemical, single concentration, uHTS hits; shares compounds with ATG4B inh; purified PLA2, NBD-C6-HPC fluorescence, 45 min; inhibition, % at 8.33 µM; 1,600 tested, 66% active; AID 588402, 2011; in the data active = inhibition above about 50%
Target sequence (P04054 whole entry, looked up): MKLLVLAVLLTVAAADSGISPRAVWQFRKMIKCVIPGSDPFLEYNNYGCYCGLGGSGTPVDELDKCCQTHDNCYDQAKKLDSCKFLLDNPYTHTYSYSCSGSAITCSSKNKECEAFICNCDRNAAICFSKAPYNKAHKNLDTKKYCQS
An asterisk follows results filed as active; . = no result shown.

SMILES	ATG4B inh	Efflux pump mplx	GRK2 aptamer HTS	CR mimetic SO	PLA2 ctr	others
NC(=O)c1ccc(NCCc2ccccc2)c([N+](=O)[O-])c1	49*	0	0	134	66*
O=C(COc1ccccc1Br)N1CCN(C(=O)c2ccco2)CC1	-2	0	6	95	.
Cc1ccc(N2CC(C(=O)Nc3cccc(C(=O)NC4CC4)c3)CC2=O)cc1 (configuration not stated)	-4	0	6	79	.	GRK2 CP1=6;FAM quench CP1=98
Cc1cccc(C)c1OCc1cc(C(=O)N2CCN(c3ccccn3)CC2)no1	57*	0	2	96	53*
CCC(=O)N1CCc2cc(S(=O)(=O)NC(Cc3ccccc3)C(=O)O)ccc21 (configuration not stated)	-3	0	0	90	.
COc1ccccc1NC(=O)Nc1ccc(NC(=O)c2ccccc2O)cc1	1	0	92*	97	.	GRK2 CP1=4;FAM quench CP1=101
Cc1ccc(-n2nnnc2SCC(=O)Nc2ccccc2-c2ccccc2)cc1C	52*	0	31	97	48
COc1ccc(NC(=O)CSc2nc3sc(C)cc3c(=O)n2C)c(OC)c1	-11	0	0	91	.
COc1ccccc1NC(=O)CSc1nccn1Cc1ccccc1	1	0	0	91	.
O=C1/C(=C/C=C/c2ccco2)SC(=S)N1NS(=O)(=O)c1ccccc1	78*	1.5*	95*	101	18	GRK2 CP1=9;FAM quench CP1=96;ATG4B conf=41*
Cc1nnc(SC(C)C(=O)Nc2c(C)n(C)n(-c3ccccc3)c2=O)n1N (configuration not stated)	-6	0	1	102	.
COc1cccc(NC(=O)CSc2nnc(-c3cc(C)n(-c4ccccc4)c3C)o2)c1	-13	0	98*	90	.	GRK2 CP1=2;FAM quench CP1=103
CCc1ccccc1N(CC)C(=O)C1CCN(c2ncnc3c2nc2n3CCCCC2)CC1	53*	0	5	92	66*
CN1CCN(S(=O)(=O)c2cccc(C(=O)Nc3ccc(Br)cc3Br)c2)CC1	-4	0	6	104	.
CC1=Nc2ccccc2/C1=C/c1sc(=S)n(-c2cccc(C(=O)O)c2)c1O	60*	.	.	.	85*
Cc1c(NC(=O)c2ccc(Cl)nc2)cccc1-c1nc2cccnc2s1	-1	0	1	104	.
Cc1cccc(C)c1-n1c(C)nn(-c2ncc(C(F)(F)F)cc2Cl)c1=O	0	0	90*	99	.	GRK2 CP1=2;FAM quench CP1=96
Cc1ccc(NC2=NC(C(=O)Nc3ccc(C)c(C)c3)CC(=O)N2)cc1 (configuration not stated)	-14	0	0	87	.	GRK2 CP1=-3;FAM quench CP1=102
NC(=O)c1ccc(Oc2ccc3c(c2)CCC3)c([N+](=O)[O-])c1	80*	0	3	114	85*
Cc1ccc(CNS(=O)(=O)c2ccc(C(C)(C)C)cc2)n1C	86*	0	0	115	89*
COc1ccc(C(=O)/C=C/c2ccc(OCc3ccccc3)cc2)cc1CSCC(=O)O	49*	-1	0	91	69*
Cc1cc(C)c2nc(-c3ccccn3)cc(C(=O)Nc3ccc(S(=O)(=O)Nc4cc(C)on4)cc3)c2c1	14	-4	0	95	.	GRK2 CP1=-4;FAM quench CP1=95
CC(NC(C(=O)c1ccccc1)c1ccccc1)c1ccccc1 (configuration not stated)	2	.	.	.	.
CCC(=O)c1cn(CC(=O)Nc2ccccc2F)c2ccccc12	-4	0	3	113	.
COc1cc2cc(CCOC(=O)N3CCCCC3)oc(=O)c2cc1OC	-11	0	42*	84	.	GRK2 CP1=-2;FAM quench CP1=98
SMILES	ATG4B inh	Efflux pump mplx	GRK2 aptamer HTS	CR mimetic SO	PLA2 ctr	others
O=C(O)c1cc(O)c2c(c1)[C@H]([C@H]1c3cc(C(=O)O)cc(O)c3C(=O)c3c(O[C@@H]4O[C@H](CO)[C@@H](O)[C@H](O)[C@H]4O)cccc31)c1cccc(OC3O[C@H](CO)[C@@H](O)[C@H](O)[C@H]3O)c1C2=O (some centres not stated)	95*	0	99*	113	-12	GRK2 CP1=30;FAM quench CP1=95
Cc1ccccc1NC(=S)NCCSc1ccc(Cl)cc1	45*	0	0	106	51*
COC(=O)c1ccc(N2C(=O)Nc3ccccc3N2O)cc1	2	0	0	101	.
CCOc1ccc(N=NC2C(=O)N(C(N)=S)N=C2C)cc1 (configuration not stated)	-2	0	0	108	.
Cc1cc(-c2nc(-c3ccncc3)no2)ccc1[N+](=O)[O-]	-5	0	25	117	.	GRK2 CP1=0;FAM quench CP1=102
CC1(C)CC(O)(CNCc2ccc3c(c2)OCO3)CCO1 (configuration not stated)	-17	0	0	103	.
O=C1C2C3C=CC(CC3)C2C(=O)N1/N=C/c1ccc(O)cc1 (configuration not stated)	10	0	1	114	.
Cc1cc(N2CCN(C)CC2)nc2ccc(NC(=O)CCC(=O)NCCCOC(C)C)cc12	-7	0	93*	99	.	GRK2 CP1=0;FAM quench CP1=100
C/C(=N/NC(=O)c1cc2ccccc2cc1O)C1C(=O)c2ccccc2C1=O	49*	0	2	97	26	ATG4B conf=73*
CCc1ccc(OCc2n[nH]c(=S)n2C(C)CCCC(C)C)cc1 (configuration not stated)	-6	0	4	96	.
CNC(=O)c1c[nH]c2ccc(S(=O)(=O)Nc3ccccc3F)cc2c1=O	5	0	93*	93	.	GRK2 CP1=8;FAM quench CP1=103
O=C(Nc1ccc(Br)cc1Br)C1CC(=O)N(Cc2ccccc2)C1 (configuration not stated)	-7	0	0	98	.
COc1ccc(NC(=S)N2CCN(C(=O)c3ccco3)CC2)cc1OC	0	-1	0	96	.
COc1c(S(=O)(=O)NCCCn2ccnc2)ccc(Cl)c1Cl	-6	0	0	94	.
Cc1ccc(-c2ccc(/C=C3\C(=O)ON=C3c3ccccc3)o2)c([N+](=O)[O-])c1	63*	0	0	98	23
O=C(O)c1ccc(CSc2nc3ccccc3c(=O)n2-c2ccccc2)cc1	41*	0	2	116	59*
Cc1ccc(-c2nnn(CC(=O)N(CC(=O)NC3CCCCC3)c3ccccc3F)n2)o1	-6	.	.	.	.
CN(Cc1ccno1)Cc1cn(Cc2ccccc2)nc1-c1ccc2c(c1)OCO2	-7	0	0	85	.
O=C(/C=C/c1cccs1)N1CCC2(CC1)Oc1ccc(Cl)cc1C(=O)C21CC(c2ccc(Cl)cc2)=NO1 (configuration not stated)	-9	0	1	101	.
